An excerpt weighted towards active compounds, which were near 0.7% of everything screened.
Vif-APOBEC3G blk: qHTS for Inhibitors of Vif-A3G Interactions: qHTS; DNA dC->dU-editing enzyme APOBEC-3G (Homo sapiens), Q9HC16; HeLa A3G-eYFP + Vif (tagged APOBEC3G with the HIV-1 protein that degrades it), YFP fluorescence, overnight; Potency, µM (highest dose often 46.1 µM), inactives show at the highest dose activity, negative = active, hits mostly inhibitors; 0.076% of 410,000 active; note: % is set by controls: 0 for no effect and ±100 for the full control effect; nearly all actives have a fitted effect of over 60% in size
Target sequence (Q9HC16 whole entry, looked up): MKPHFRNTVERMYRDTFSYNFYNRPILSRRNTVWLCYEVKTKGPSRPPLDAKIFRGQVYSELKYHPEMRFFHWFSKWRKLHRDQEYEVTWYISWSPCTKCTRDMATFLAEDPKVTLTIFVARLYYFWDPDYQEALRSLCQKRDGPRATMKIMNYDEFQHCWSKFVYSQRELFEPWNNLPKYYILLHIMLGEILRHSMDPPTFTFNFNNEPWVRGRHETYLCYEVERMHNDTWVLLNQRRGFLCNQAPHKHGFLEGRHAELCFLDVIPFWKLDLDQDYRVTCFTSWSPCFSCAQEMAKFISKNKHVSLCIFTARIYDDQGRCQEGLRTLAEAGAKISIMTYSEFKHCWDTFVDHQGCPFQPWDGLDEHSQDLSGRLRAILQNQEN
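Read-out is eYFP fluorescence (Ex 488/Em 500-530) from Vif-expressing HeLa A3G-eYFP cells; more signal means A3G escaped Vif-mediated degradation. Cells plated overnight, compound pinned in, incubated overnight at 37 deg C.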
GLS inh: qHTS for Inhibitors of Glutaminase (GLS). Potency, µM (top dose mostly 45.5 µM), for the others: at the highest dose activity change, negative = inhibition, most hits filed as inhibitors. Glutaminase kidney isoform, mitochondrial (Homo sapiens), O94925. GLS enzymatic activity, qHTS titration. 0.21% of 410,000 active; note: % is set by controls: 0 for no effect and ±100 for the full control effect
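hKGA in 45 mM KH2PO4 (pH 8.2), 0.02% Tween-20 with compound, then 1mM L-Glutamine (stock as added) plus glutamate oxidase/HRP/Amplex red coupling mix. Fluorescence read initially and after 30 min at RT; signal change reflects glutamate formation.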
Epigenetic derep: Quantitative High-Throughput Screen for Regulators of Epigenetic Control; murine LDR cells, GFP reporter derepression, 30 h; Potency, µM (highest dose often 53.9 µM), for inactives: at the highest dose GFP activation, usual class: activators; 0.2% of 280,000 active; AID 1865, 2009; note: % of control where 0% means no effect; nearly all actives have a fitted effect of over 60% in size
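GFP-positive cell count by laser-scanning cytometry (objects 20–120 um) after 30 h, 37 C compound exposure of murine LDR cells; reporter is CMV-GFP integrated at a silenced locus, inducible by HDAC or DNMT inhibitors.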
Vif-APOBEC3F blk: qHTS for Inhibitors of Vif-A3F Interactions: qHTS. Potency, µM (series often up to 46.1 µM), for the others: at the highest dose activity, negative = active. HeLa A3F-eYFP + Vif (tagged APOBEC3F with the HIV-1 protein that degrades it), YFP fluorescence increase. 0.2% of 390,000 active; note: % of control where 0% means no effect; nearly all actives have a fitted effect of over 65% in size
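HeLa cells stably expressing A3F-eYFP plus Vif, plated and incubated overnight at 37 deg C, then exposed to compounds overnight at 37 deg C. Blocked degradation read as raised yellow fluorescence (Ex 488/Em 500-530).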
PINK1 modulator: A Quantitative High throughput Screen to Identify Chemical Modulators of PINK1 Expression | PINK1 immunofluorescence, high-content cytometry, 24 h | Potency, µM (highest dose often 76.6 µM), for inactives: top-dose activation (PINK1 increase), most hits filed as activators | 0.2% of 410,000 active; active = well fitted activation curve with a large enough effect; inconclusive = small, poorly fitted or top-dose-only effect; cell line not stated here; note: % of control where 0% means no effect; nearly all actives have a fitted effect of over 65% in size
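Decision-based qHTS: stable cells, 24 h exposure to five compound concentrations, CCCP as control. Fixed cells stained for PINK1 plus nuclear, mitochondrial and cell markers, cytometer read.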
* hit, by the source's call; ? = inconclusive; . = no result shown; [ ] = dose if it differs, or a comment. Unless noted, calls come from the whole dose curve; as a rule, active = well fitted curve in the direction sought with a large enough effect; inconclusive = small, poorly fitted or top-dose-only effect, or another doubt; inactive = no such curve, though single readings can be large; an effect the other way counts as inactive or inconclusive. Potency is the fitted concentration of half-maximal effect.

SMILES	Vif-APOBEC3G blk	GLS inh	Epigenetic derep	Vif-APOBEC3F blk	PINK1 modulator
O=C(N/N=C/c1ccc(O)c(O)c1)c1cccc(S(=O)(=O)N2CCCCC2)c1	1%	7.1µM*	-1%	7%	3%
Cc1[nH][nH]c(=O)c1C(c1ccc(O)c(Br)c1)c1c(C)[nH][nH]c1=O	-15%	13µM*	.	7%	-2%
COc1cc(N2CCCC2)c(OC)cc1/C=C1/NC(=S)NC1=O	?	6%	16µM*	?	?
COc1ccc(C2=NOC(C(=O)NCc3ccc(F)cc3)C2)cc1OC (stereo not drawn)	?	3%	-6%	-22%	2.8µM*
CCc1ccc(NC(=O)C(C)Sc2nc(-c3ccco3)c(C#N)c(=O)[nH]2)cc1 (stereo not drawn)	-16%	20µM*	.	-4%	7%
O=C(NCC1(N2CCOCC2)CCCC1)c1cnn(-c2nccc(-c3ccco3)n2)c1C1CC1	.	.	.	.	0%
C=CCSc1nnc(C2CCCN(Cc3ccccc3O)C2)n1C (stereo not drawn)	.	.	.	.	0%
COc1ccc2c(c1)c1nc3ccccc3nc1n2Cc1ccc(OC(C)C)c(OC)c1	-27%	-1%	?	22µM*	5%
N#Cc1sc2nc(-c3cccs3)cc(-c3ccc(Cl)cc3)c2c1N	?	4%	14µM*	?	29%[38.3 µM]
O=C(Nc1nnc(-c2ccc3c(c2)CCCC3)o1)c1ccc(Cl)cc1Cl	1%	9%	-1%	-30%	0%
COc1ccc(-c2nc3cc(C)ccc3cc2CN(C(=O)c2ccc(C)s2)C2CC2)cc1OC	.	.	.	.	-1%
CN(C)c1ccc(/C=C2\SC(N3CCCCC3)=NC2=O)cc1	?	32%	.	22µM*	0%
CC(=O)c1ccc(C(=O)N2CCc3c(cnc(C)c3CNC(=O)c3ccc4c(c3)OCO4)C2)s1	.	.	.	.	-1%
Cc1ccc(-c2cn(-c3ccccc3)c(=S)[nH]2)cc1C	-6%	6%	.	9%	0%
COC(=O)CSc1nc2cc(C)ccc2cc1C#N	-14%	-10%	16µM*	.	11%
CCN1CC=C2C(C#N)=C(N)C(C#N)(C#N)C(CCc3ccccc3)C2C1 (stereo not drawn)	?	-30%	-2%	?	10µM*
CCOC(=O)CC(NS(=O)(=O)c1ccc(OC)c(OC)c1)c1cccc([N+](=O)[O-])c1 (stereo not drawn)	-3%	2%	-1%	0%	2%
C=CCN1C(=O)/C(=C/c2ccc(N(C)C)cc2)S/C1=N\c1nnc(CC)s1	.	.	13µM*	.	.
CC(O)(COc1ccccc1)c1ccc2c(c1)CN(Cc1cccc3ncccc13)CCO2 (stereo not drawn)	.	.	.	.	2%
COc1ccc2c(C)cc(SCC(=O)N3CCOCC3)nc2c1	?	1%	8%	25µM*	-1%
Cc1cc2c(c(-c3nc4ccccc4s3)c1)OC(CNC(=O)c1occc1C)C2 (stereo not drawn)	.	.	.	.	1%
Cc1c(C)c2cc(Cl)c(O)c(CN(C)C)c2oc1=O	3%	-8%	0%	-16%	4%[38.3 µM]
Cc1ccnc(N2C(=O)c3cccc4c([N+](=O)[O-])ccc(c34)C2=O)c1	4%	3%	?	?	-3%[38.3 µM]
CC1Sc2ccc(C(=O)NCc3ccccn3)cc2NC1=O (stereo not drawn)	2%	-22%	.	13µM*	-1%
COc1cc(C(C[N+](=O)[O-])c2c(C)cc3ccccn23)ccc1O (stereo not drawn)	?	7.9µM*	.	-19%	8%
CCOC(=O)CCc1ccc(NC(=O)/C=C/c2ccc([N+](=O)[O-])o2)cc1	7.9µM*	-1%	.	11µM*	-3%
Cc1cc(C(=O)NCC2CCC3(CCN(Cc4cccc(F)c4F)CC3)O2)n(C)n1 (stereo not drawn)	.	.	.	.	-1%
COc1cccc(/C=C(/C#N)c2ccc(F)cc2)c1OCc1cccc(C(=O)O)c1	-15%	16%	0%	6%	3%

High-throughput results deposited in PubChem by National Center for Advancing Translational Sciences (NCATS).
